Hits are enriched below; roughly 7.4% of the tested compounds scored in any of these assays.
Rab9 prom act – activates the Rab9 promoter; Huh7 Rab9 promoter-luciferase reporter, luminescence, 24 h; Potency, µM (top dose mostly 9.22 µM), for the others: top-dose activation, negative = inhibition, most hits filed as activators; 320,000 tested, 2.8% active; note: % of control where 0% means no effect; nearly all actives have a fitted effect of over 60% in size
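Cells were plated at 1500 per well in reduced-serum medium with 10% FBS and left 2 h. Compound in DMSO was then added for 24 h at 37 °C. Reporter signal was read by luminescence after 10 min with luciferase detection reagent.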
NPC1 promoter act – activates the NPC1 promoter; Huh7 NPC1 promoter luciferase reporter, 24 h; Potency, µM (top dose mostly 9.22 µM), inactives show at the top dose activation, hits mostly activators; 320,000 tested, 2.4% active; note: % of control where 0% means no effect; nearly all actives have a fitted effect of over 60% in size
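Huh7 cells stably carrying NPC1 promoter–luciferase, plated in Opti-MEM with 10% FBS for 2 h, were exposed to compound in DMSO for 24 h at 37 °C; luciferase reagent was added for 10 min and luminescence read.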
ELG1 genotox – genotoxicity induction in ELG1-luciferase HEK293T cells; 330,000 tested, 1.3% active; Potency, µM (titrated, usually from 46 µM), for inactives: top-dose activity change, positive = activation, actives largely listed as activators; HEK293T ELG1-luciferase reporter, luminescence, 16 h; AID 504466; note: % of control where 0% means no effect; nearly all actives have a fitted effect of over 60% in size
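DMSO vehicle served as control against compound-treated ELG1-luciferase HEK293T cells; exposure lasted 16 hr at 37 °C and 5% CO2, followed by ONE-Glo luminescence detection after 30 min.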
FLuc counter – firefly luciferase modulation, counter-screen for miR-21 project. purified FLuc, Km substrates, luminescence inhibition. 360,000 tested, 6.9% active. P08659. Potency, µM (highest dose often 57.5 µM), for the others: top-dose activity change, negative = inhibition, actives largely listed as inhibitors;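 note: plate controls were vehicle for no effect and reference inhibitor for full effect; nearly all actives have a fitted effect of over 55% in size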
Target sequence (P08659 whole entry, looked up): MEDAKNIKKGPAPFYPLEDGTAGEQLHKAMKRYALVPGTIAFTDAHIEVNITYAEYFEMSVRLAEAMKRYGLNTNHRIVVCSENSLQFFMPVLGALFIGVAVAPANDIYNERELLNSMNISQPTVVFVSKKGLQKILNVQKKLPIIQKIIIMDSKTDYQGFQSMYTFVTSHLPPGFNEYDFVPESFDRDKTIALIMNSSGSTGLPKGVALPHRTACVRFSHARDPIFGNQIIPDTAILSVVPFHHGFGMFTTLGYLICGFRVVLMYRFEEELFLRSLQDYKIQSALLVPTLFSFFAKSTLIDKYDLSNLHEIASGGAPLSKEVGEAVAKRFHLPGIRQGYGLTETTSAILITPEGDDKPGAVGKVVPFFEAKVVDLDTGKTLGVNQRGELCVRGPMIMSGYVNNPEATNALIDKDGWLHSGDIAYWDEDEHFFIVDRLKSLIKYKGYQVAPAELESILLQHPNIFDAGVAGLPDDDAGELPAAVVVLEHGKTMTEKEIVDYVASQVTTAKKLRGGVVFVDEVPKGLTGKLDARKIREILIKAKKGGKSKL
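Purified P. pyralis luciferase, 10 nM final, with Km-level 10 uM D-luciferin and 10 uM ATP in 50 mM Tris acetate pH 7.5, 10 mM Mg acetate, 0.01% Tween-20, 0.05% BSA; 6-point qHTS titration about 60 µM downward; luminescence read.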
SMN2 splice up – SMN2 splice variant enhancement; HEK293 SMN2-luciferase splicing reporter, luminescence, 30-36 h; Potency, µM (series often up to 46.1 µM), for inactives: top-dose activity change, positive = activation, most hits filed as activators; 210,000 tested, 2.8% active; AID 1458; note: % of control where 0% means no effect; nearly all actives have a fitted effect of over 55% in size
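HEK293 cells carry an SMN2 minigene-luciferase reporter in which exon 7 inclusion puts luciferase in frame. Cells were seeded at 2000 cells/well, attached for 10-12 hours, then exposed to compounds for 30-36 hours at 37C before ONE-Glo luminescence.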
Active calls of the source: *; ? = inconclusive; / = no result shown; [ ] = remark or other dose. Calls come from the whole dose curve; as a rule, active = well fitted curve in the direction sought with a large enough effect; inconclusive = small, poorly fitted or top-dose-only effect, or another doubt; inactive = no such curve, though single readings can be large; an effect the other way counts as inactive or inconclusive. Potency is the fitted concentration of half-maximal effect.

SMILES | Rab9 prom act | NPC1 promoter act | ELG1 genotox | FLuc counter | SMN2 splice up
CCOC(=O)c1c(C)[nH]c(CCC(=O)Nc2ccc(Cl)cc2C)c1C | / | / | / | -2% | /
Cc1ccc(NC(=O)c2cc(C)n(-c3cccc(C)c3)c2C)cc1 | ? | 15% | ? | 1.5µM* | 27%
O=C(c1cccs1)N(C(=O)c1cccs1)c1ccc(Br)cn1 | 1.6µM* | ? | 2.1µM* | ? | ?
COc1cc(/C=C/c2nc3cc(Cl)ccc3c(=O)n2-c2cccc(C(F)(F)F)c2)cc(OC)c1OC | / | / | / | -2% | /
O=c1oc2cc(O)ccc2c2oc3cc(O)ccc3c12 | 1% | 1% | 7% | 19µM* | -23%
Cc1ccc(-n2ncc3c(NCCCn4ccnc4)ncnc32)cc1 | / | / | / | 12µM* | /
O=C(COC(=O)c1ccc(O)cc1O)Nc1ccc2c(c1)OCCO2 | -2% | 0% | ? | 15µM* | /
C=CCNC(=S)NC(=O)c1oc2ccccc2c1C | 4µM* | ? | ? | 9.5µM* | ?
COc1ccc(C2(C(=O)c3ccccc3)C(=O)c3ccccc3C2=O)cc1 | ? | 2µM* | ? | 4.8µM* | /
CCn1c(=O)n(-c2ccc3c(c2)OCO3)c2nc(-c3ccc(C(C)C)cc3)nc(C(N)=O)c21 | / | / | / | -5% | 11%
COC(=O)c1cccc(NC(=O)c2cccnc2)c1 | 4% | -1% | 1% | 1% | 4%
CCCCC(=O)N(CCOC)c1nnc(-c2ccc(OC)cc2)s1 | 3% | 2% | 0% | 7%[2.3 µM] | ?
Cc1ccc(Cl)cc1NC(=O)Cn1c(=O)n(CCC(=O)N2CCc3ccccc3C2)c(=O)c2ccccc21 | / | / | / | -6% | -1%
Nc1nccc(/C=C/c2c(F)cccc2Cl)n1 | ? | 23% | ? | 24µM* | ?
O=c1c2ccccc2oc2nc(-c3ccco3)n(-c3ccccc3)c(=O)c12 | ? | ? | 9% | 3% | 13µM*
COc1cc(C#N)ccc1OC(=O)Cc1cc(OC)c(OC)c(OC)c1 | -4% | -4% | 1% | -1% | /
Clc1cccc(N2CCN(c3ncnc4c3nc3n4CCCC3)CC2)c1 | / | / | / | 19µM* | ?
COc1ccc(OCC(=O)Nc2nc(-c3ccc(Br)cc3)ns2)cc1 | / | / | / | 11µM* | /
NS(=O)(=O)C#Cc1ccccc1 | -41%[46.1 µM] | -37%[46.1 µM] | / | / | /
CC(C)COc1ncnc2c1sc1nc3c(cc12)COC(C)(C)C3 | 3.2µM* | 4µM* | ? | 24µM* | /
COc1c(O)c(O)c2oc(-c3ccccc3)cc(=O)c2c1OC | -1% | 16% | 3% | ? | /
O=c1c2ccccc2n(Cc2cccc(Cl)c2)c(=O)n1CCc1ccccc1 | / | / | / | -11% | 1%
O=C(CSc1nnnn1-c1ccccc1)c1ccco1 | ? | ? | ? | 17µM* | 10%
Oc1ccccc1N=Cc1c(O)ccc2ccccc12 | 2% | -3% | 0% | 13µM* | /
CC(=O)Nc1cc(CN2CCCCC2)c(O)c2ncccc12 | / | / | / | / | -8%[9.22 µM]
SMILES | Rab9 prom act | NPC1 promoter act | ELG1 genotox | FLuc counter | SMN2 splice up
COc1ccc(NC(=O)CCc2c(C)nn(-c3ccc(N4CCOCC4)nn3)c2C)cc1 | 15% | 16% | 17% | ? | /
CCc1ccc2oc(C(=O)Nc3cc(Cl)ccc3OC)cc(=O)c2c1 | / | / | / | -8% | 1%
Nc1c(-c2n[nH]c(=S)n2-c2ccc(Cl)cc2Cl)cnn1-c1ccccc1 | -2% | -2% | 0% | 2% | /
C=CCn1c(C)cc(C(=O)COC(=O)c2ccc3c(c2)NC(=O)CS3)c1C | 2% | 5% | 0% | 17µM* | 21%
C=CC(C)(O)CC1[C@@]2(C)CCCC(C)(C)C2CC[C@]1(C)O (some centres not stated) | / | / | / | / | -13%
O=[N+]([O-])c1cccc2ccc(/C=C/c3ccc(F)cc3)nc12 | 1% | 20% | 25% | 8.5µM* | ?
Cc1ccc(-n2[nH]c(C)c(/C=C3/C=Nc4ccccc43)c2=O)cc1C | -1% | 16% | 12% | -2% | 18µM*

Screening results as filed in PubChem BioAssay.
